Inconclusive results are not listed. A call without a number means that no potency is given here. Calls of active or inactive are those of the source. Calls follow the shape of the dose curve; as a rule, active = well fitted cell-killing curve with a large enough effect; inconclusive = small, poorly fitted or top-dose-only effect, or effect the other way; inactive = no such curve, though single readings can be large or run the other way.
Potency is read from the fitted curve at half-maximal effect.

This assay can be described thus: Quantitative High-Throughput drug screen in 47 multiple myeloma cell lines against the NCATS MIPE library collection: LP1_DSMZ cell viability assay (AID 1918982). Also: nearly all actives have a fitted effect of over 35% in size. The note with it: LP1 myeloma viability, CellTiter-Glo ATP luminescence, 48 h; series mostly up to 45.8 µM. The source says: PI: Beverly A. Mock Ph.D.
Laboratory of Cancer Biology and Genetics,
Center for Cancer Research, National Cancer Institute,
National Institute of Health, Bethesda, Maryland
Drug resistance and disease progression are common in multiple myeloma (MM) patients, underscoring the need for new therapeutic combinations. […] We hypothesized that effective combinations would reduce MYC expression and enhance p16 activity. […] These preclinical data identify potentially useful drug combinations for evaluation in drug-resistant MM and reveal potential mechanisms of combined drug sensitivity.
Described herein is the primary MIPE qHTS used to cherrypick compounds. Validated compounds were then further tested for potential synergistic activiy.
[1] Peat TJ, Gaikwad SM, Dubois W, Gyabaah-Kessie N, Zhang S, Gorjifard S, Phyo Z, Andres M, Hughitt VK, Simpson RM, Miller MA, Girvin AT, Taylor A, Williams D, D'Antonio N, Zhang Y, Rajagopalan A, Flietner E, Wilson K, Zhang X, Shinn P, Klumpp-Thomas C, McKnight C, Itkin Z, Chen L, Kazandijian D, Zhang J, Michalowski AM, Simmons JK, Keats J, Thomas CJ, Mock BA. Drug combinations identified by high-throughput screening promote cell cycle transition and upregulate Smad pathways in myeloma. Cancer Lett. 2023 Aug 1;568:216284. doi: 10.1016/j.canlet.2023.216284. Epub 2023 Jun 24. PMID: 37356470; PMCID: PMC10408729.
SEQUENCE No. (e.g., 1, 2, 3, etc.); […] (e.g., Cells, Incubation, Reagent, etc.); VALUE and DESCRIPTION.
1; Cells; 5 uL; white, solid bottom 1536-well Greiner assay plate.
2; Compounds; 23 nL; Kalypsis pin tool (Wako USA) equipped with a 1536-well pin head to transfer to the assay plates.
3; Incubation; 48 hours; 37C incubation.
4; Reagent;5uL; CellTiter Glo (Promega).
5; Detector; 425V; Luminescence; Viewlux PerkinElmer.
NOTES (numbers refer to Sequence numbers above)
1. The cell-based screening methods employed in this study were like those previously published. Briefly, the corresponding myeloma cell lines were screened in 1,536-well plates with 500 cells, 5-uL per well for inhibition of cell viability (assessed by measuring ATP levels with CellTiterGlo).
2. NCATS MIPE 4.0 library of approved and investigational drugs were added using the Kalypsis pin tool. Wells treated with DMSO only for 100% viability and media only for 0% viability were used as controls.
3. The assay plates were covered and incubated for 48 hours in a 37C, 5% CO2 incubator with controlled humidity.
4. After 48 hours, CellTilter-GloTM luminescent substrate mix (Promega) reagent was added to the assay plate and plates we incubated for 5 min at room temperature.
5. Signal was measured as median relative luminescence units on a ViewLux (PerkinElmer) multiplate reader.
[1] Heske CM, Davis MI, Baumgart JT, Wilson K, Gormally MV, Chen L, Zhang X, Ceribelli M, Duveau DY, Guha R, Ferrer M, Arnaldez FI, Ji J, Tran HL, Zhang Y, Mendoza A, Helman LJ, Thomas CJ. Matrix Screen Identifies Synergistic Combination of PARP Inhibitors and Nicotinamide Phosphoribosyltransferase (NAMPT) Inhibitors in Ewing Sarcoma. Clin Cancer Res. 2017 Dec 1;23(23):7301-7311. doi: 10.1158/1078-0432.CCR-17-1121. Epub 2017 Sep 12. PMID: 28899971; PMCID: PMC6636827.
(In general: In ATP-based viability assays light output follows the ATP content of the culture.)
With `CC(C)Cc1ccc(C(C)C(=O)O)cc1` (stereo not given), the Potency result is “inactive”.

Regarding `CC12CC3CC(C)(C1)CC(N)(C3)C2`, the Potency result was “inactive”.

`Cn1c(=O)c2[nH]cnc2n(C)c1=O`: the Potency result is “inactive”.

For the molecule `COC(=O)Nc1nc2ccc(C(=O)c3cccs3)cc2[nH]1`, the Potency was 0.0105 µM (active).

With `O=c1[nH]cc(F)c(=O)[nH]1`, the Potency is 14.8 µM (active).

Regarding `O=C(c1ccc(F)cc1)C1CCN(CCn2c(=O)[nH]c3ccccc3c2=O)CC1`, the Potency entry was “inactive”.

As to `CN(C)CCOC(c1ccccc1)c1ccccc1`, the Potency entry is “inactive”.

Regarding `Cc1ccc(C(=O)Nc2ccc(S(=O)(=O)O)c3cc(S(=O)(=O)O)cc(S(=O)(=O)O)c23)cc1NC(=O)c1cccc(NC(=O)Nc2cccc(C(=O)Nc3cc(C(=O)Nc4ccc(S(=O)(=O)O)c5cc(S(=O)(=O)O)cc(S(=O)(=O)O)c45)ccc3C)c2)c1`, the Potency result was “inactive”.

On to `COc1ccc2c(c1)c(CC(=O)O)c(C)n2C(=O)c1ccc(Cl)cc1`, for which the Potency entry is “inactive”.

With `COc1cc2c(c(OC)c1OC)-c1ccc(OC)c(=O)cc1[C@@H](NC(C)=O)CC2`, the Potency entry was “inactive”.

Consider `Cc1ccccc1N1C(=O)c2cc(S(N)(=O)=O)c(Cl)cc2NC1C` (stereo not given), for which the Potency entry was “inactive”.

In the case of `CCOC(=O)Nc1ccc(NCc2ccc(F)cc2)nc1N`, the Potency result was “inactive”.

Turning to `COc1nc(C)nc(Cl)c1NC1=NCCN1`, the Potency entry is “inactive”.

As to `CCOC(=O)c1ncn2c1CN(C)C(=O)c1cc(F)ccc1-2`, the Potency entry is “inactive”.

Consider `Cc1cnc(C(=O)NCCc2ccc(S(=O)(=O)NC(=O)NC3CCCCC3)cc2)cn1`, for which the Potency is 20.9 µM (active).

As for `OCCN1CCN(CCCN2c3ccccc3Sc3ccc(C(F)(F)F)cc32)CC1`, the Potency is 18.7 µM (active).

Take `CN(CCOc1ccc(NS(C)(=O)=O)cc1)CCc1ccc(NS(C)(=O)=O)cc1`: the Potency result was “inactive”.

On to `COc1ccccc1OCC(O)CN1CCN(CC(=O)Nc2c(C)cccc2C)CC1` (stereo not given), for which the Potency entry was “inactive”.

For the molecule `Cn1c(=O)c2c(ncn2C)n(C)c1=O`, the Potency entry was “inactive”.

In the case of `CCOC(=O)C(C)(C)Oc1ccc(Cl)cc1`, the Potency entry is “inactive”.

With `O=C(Nc1ccc([N+](=O)[O-])cc1Cl)c1cc(Cl)ccc1O`, the Potency is 0.743 µM (active).

As to `NC(CO)C(=O)NNCc1ccc(O)c(O)c1O` (stereo not given), the Potency was 20.9 µM (active).

For the molecule `CC#C[C@]1(O)CC[C@H]2[C@@H]3CCC4=CC(=O)CCC4=C3[C@@H](c3ccc(N(C)C)cc3)C[C@@]21C`, the Potency is 2.64 µM (active).

`CC[C@@]1(O)C(=O)OCc2c1cc1n(c2=O)Cc2cc3c(CN(C)C)c(O)ccc3nc2-1`: the Potency is 13.2 µM (active).

Regarding `O=C1c2c(O)ccc(O)c2C(=O)c2c(NCCNCCO)ccc(NCCNCCO)c21`, the Potency is 5.9 µM (active).

On to `Cn1cnc2c1c(=O)[nH]c(=O)n2C`, for which the Potency is 16.6 µM (active).

For `O=C(C1CCCCC1)N1CC(=O)N2CCc3ccccc3C2C1` (stereo not given), the Potency entry was “inactive”.

For the molecule `CN1C(C(=O)Nc2ccccn2)=C(O)c2ccccc2S1(=O)=O`, the Potency result is “inactive”.

Regarding `C[C@H]1c2cccc(O)c2C(O)=C2C(=O)[C@]3(O)C(O)=C(C(N)=O)C(=O)[C@@H](N(C)C)[C@@H]3[C@@H](O)[C@@H]21`, the Potency entry is “inactive”.

`NCCCCCC(=O)O`: the Potency result is “inactive”.

As for `CS(=O)(=O)CCNCc1ccc(-c2ccc3ncnc(Nc4ccc(OCc5cccc(F)c5)c(Cl)c4)c3c2)o1`, the Potency is 18.7 µM (active).

For `CC1COc2c(N3CCN(C)CC3)c(F)cc3c(=O)c(C(=O)O)cn1c23` (stereo not given), the Potency result is “inactive”.

For `CC(C)C(=O)Nc1ccc([N+](=O)[O-])c(C(F)(F)F)c1`, the Potency result was “inactive”.

As to `CC(C)NCC(O)COc1ccc(CCOCC2CC2)cc1` (stereo not given), the Potency result was “inactive”.

With `CC(=O)OCC(CCn1cnc2cnc(N)nc21)COC(C)=O`, the Potency entry is “inactive”.

On to `O=C1N(c2ccccc2)c2ccccc2C1(Cc1ccncc1)Cc1ccncc1`, for which the Potency entry was “inactive”.

Consider `CC(C(=O)O)c1cccc(C(=O)c2ccccc2)c1` (stereo not given), for which the Potency result was “inactive”.

As for `CC(C)(C)C(=O)Oc1ccc(S(=O)(=O)Nc2ccccc2C(=O)NCC(=O)O)cc1`, the Potency result is “inactive”.

For the molecule `Nc1nc2c(ncn2COC(CO)CO)c(=O)[nH]1`, the Potency is 23.5 µM (active).

On to `Cc1cn([C@H]2C=C[C@@H](CO)O2)c(=O)[nH]c1=O`, for which the Potency entry was “inactive”.

These data come from PubChem BioAssay (NCATS).
